The source made the active and inactive calls. Unless noted, no rule for the calls is given here.
Experiments:
[1] = A549 cell viability effects, profiling panel, calcein-AM fluorescence, 48 h, basal (AID 1162); conditions: higher = more signal; also: test concentration not given here
[2] = adipocyte viability effects, profiling panel, cell-based, 3T3-L1 adipocytes, calcein-AM fluorescence, 48 h, basal (AID 1163); conditions: 3T3-L1 adipocytes viability, higher = more signal; also: test concentration not given here
[3] = HepG2 cell viability effects, profiling panel, calcein-AM fluorescence, 48 h, basal (AID 1164); conditions: higher = more signal; also: test concentration not given here
[4] = MM1S cell viability effects, profiling panel, calcein-AM fluorescence, 48 h, basal (AID 1165); conditions: higher = more signal;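 also: viability of MM1S multiple myeloma cells under basal unstimulated conditions; test concentration not given here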
[5] = basal RPMI8226 viability, no added stimulus, profiling panel, cell-based, calcein-AM fluorescence, 48 h, PK04 Diversity Set (AID 1166); conditions: RPMI8226 myeloma viability, higher = more signal;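 also: cells grown under basal conditions without added stimulus; test concentration not given here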
[6] = basal HepG2 mitochondrial membrane potential changes, profiling panel, cell-based, JC-1 fluorescence, 24 h, 100 nL compound (AID 1167); conditions: higher = more signal; also: test concentration not given here
[7] = basal 3T3-L1 adipocyte mitochondrial potential changes, profiling panel, cell-based, JC-1 fluorescence, 3T3-L1 adipocytes, 24 h, 100 nL compound (AID 1168); conditions: JC-1 mitochondrial fluorescence, higher = more signal, called active from +8 up or from −8 down; also: test concentration not given here
[8] = basal RPMI8226 mitochondrial membrane potential changes, profiling panel, cell-based, JC-1 fluorescence, 24 h, 100 nL compound (AID 1169); conditions: RPMI8226 myeloma, JC-1 mitochondrial potential fluorescence, higher = more signal; also: test concentration not given here
[9] = basal MM1S mitochondrial membrane potential changes, profiling panel, cell-based, JC-1 fluorescence, 24 h, 100 nL compound (AID 1170); conditions: higher = more signal; also: test concentration not given here
[10] = A549 lung cancer cell viability effects, profiling panel, resazurin fluorescence, 24 h, PK04 Diversity Set (AID 1171); conditions: higher = more signal, called active from +8 up or from −8 down; also: test concentration not given here
[11] = HepG2 liver cancer cell viability effects, profiling panel, resazurin fluorescence, 24 h, PK04 Diversity Set (AID 1172); conditions: higher = more signal; also: test concentration not given here
[12] = basal S. cerevisiae growth modulation, no modifier, primary screen, OD600, strain BY4716, 24 h, basal condition (AID 1173); conditions: OD600, 24 h, higher = more signal, called active from +8 up or from −8 down
[13] = MM1S myeloma cell viability, profiling panel, resazurin fluorescence, basal, 24 h, PK04 Diversity Set (AID 1174); conditions: higher = more signal, called active from +8 up or from −8 down;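 also: MM1S multiple myeloma cell line; test concentration not given here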
[14] = biological target: Dihydroorotate dehydrogenase (quinone), mitochondrial (Plasmodium falciparum (isolate 3D7)) (UniProt Q08210); test: PfDHODH enzyme inhibitors, primary screen, biochemical, C-terminal His tag, absorbance 600 nm (AID 1175); conditions: DCIP absorbance 600 nm, higher = more signal, called active from +8 up or from −8 down;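 also: recombinant parasite enzyme with a five histidine tag at its C terminus; test concentration not given here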
[15] = P. aeruginosa biofilm formation inhibitors, primary screen, strain PAO1, LB-PBS medium, absorbance 600 nm (AID 1176); also: test concentration not given here; conditions: P. aeruginosa PAO1 growth/biofilm, A600, 12 h; higher = more signal
[16] = S. cerevisiae RM11-1a growth modifiers, primary screen, strain RM11-1a, OD600, basal, 24 h (AID 1177); conditions: OD600, 24 h, higher = more signal, called active from +8 up or from −8 down;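 also: cultures grown under basal conditions with no added stressor; test concentration not given here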
[17] = E. coli acrAB mutant growth effects, primary screen, E. coli filamentation inducers, strain DRC39, OD650, 24 h (AID 1178); conditions: higher = more signal, called active from +8 up or from −8 down;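 also: growth measured as culture turbidity by optical density at 650 nm; test concentration not given here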
[18] = E. coli acrAB mutant growth effects, primary screen, E. coli filamentation inducers, strain DRC39, OD650, 48 h (AID 1179);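 also: screen aims at cell division blockers that make cells filament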; conditions: E. coli DRC39 delta-acrAB growth, higher = more signal, called active from +8 up or from −8 down
[19] = RPMI8226 myeloma cell viability, profiling panel, resazurin fluorescence, basal, 24 h, PK04 Diversity Set (AID 1180); conditions: higher = more signal;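 also: RPMI8826 multiple myeloma cell line at 5000 cells per well; test concentration not given here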
[20] = biological target: E3 ubiquitin-protein ligase XIAP (Homo sapiens) (UniProt P98170); test: XIAP binders, primary screen, biophysical, small-molecule microarray, fluorescence 635 nm (AID 1181); conditions: small-molecule microarray binding, higher = more signal;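 also: score merges 667 nm emission and signal to noise over triplicate slides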
E3 ubiquitin-protein ligase XIAP (Homo sapiens), sequence (P98170 whole entry, looked up): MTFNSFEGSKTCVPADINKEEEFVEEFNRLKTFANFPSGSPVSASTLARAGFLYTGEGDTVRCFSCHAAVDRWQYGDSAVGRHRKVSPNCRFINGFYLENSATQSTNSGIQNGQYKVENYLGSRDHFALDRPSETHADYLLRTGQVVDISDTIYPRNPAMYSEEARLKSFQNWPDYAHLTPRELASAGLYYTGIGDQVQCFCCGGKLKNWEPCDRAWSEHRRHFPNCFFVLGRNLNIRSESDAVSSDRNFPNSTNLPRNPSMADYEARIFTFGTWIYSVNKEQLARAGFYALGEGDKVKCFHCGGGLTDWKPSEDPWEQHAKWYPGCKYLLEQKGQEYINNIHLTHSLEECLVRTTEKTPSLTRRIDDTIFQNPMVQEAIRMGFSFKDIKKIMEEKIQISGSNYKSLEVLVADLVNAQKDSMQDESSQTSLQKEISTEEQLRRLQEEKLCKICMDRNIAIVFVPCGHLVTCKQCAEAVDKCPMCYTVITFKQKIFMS

Dihydroorotate dehydrogenase (quinone), mitochondrial (Plasmodium falciparum (isolate 3D7)), sequence (Q08210 whole entry, looked up): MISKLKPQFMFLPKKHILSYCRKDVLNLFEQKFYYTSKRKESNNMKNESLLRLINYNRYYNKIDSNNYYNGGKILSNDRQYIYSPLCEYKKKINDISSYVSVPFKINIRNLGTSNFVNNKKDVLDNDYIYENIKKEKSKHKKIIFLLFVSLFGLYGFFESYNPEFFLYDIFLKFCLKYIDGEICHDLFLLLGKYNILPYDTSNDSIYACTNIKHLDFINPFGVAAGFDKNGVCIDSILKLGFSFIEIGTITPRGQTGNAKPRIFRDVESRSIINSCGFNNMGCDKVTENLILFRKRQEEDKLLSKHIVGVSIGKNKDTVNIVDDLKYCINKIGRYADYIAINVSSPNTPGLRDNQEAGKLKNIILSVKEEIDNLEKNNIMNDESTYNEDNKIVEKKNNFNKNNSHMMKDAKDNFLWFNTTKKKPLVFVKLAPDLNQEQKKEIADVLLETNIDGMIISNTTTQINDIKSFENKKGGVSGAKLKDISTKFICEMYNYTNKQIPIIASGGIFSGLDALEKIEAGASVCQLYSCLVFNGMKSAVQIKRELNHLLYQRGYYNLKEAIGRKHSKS

SMILES	z-score [1]	z-score [2]	z-score [3]	z-score [4]	z-score [5]	z-score [6]	z-score [7]	z-score [8]	z-score [9]	z-score [10]	z-score [11]	z-score [12]	z-score [13]	composite z-score [14]	z-score [15]	z-score [16]	z-score [17]	z-score [18]	z-score [19]	composite z-score [20]
COC(=O)[C@]1(Cc2ccccc2CN=[N+]=[N-])N=C(c2ccc(OCCCO)cc2)O[C@@H]1c1ccccc1	-3.05	0.371	-4.37	-3.58	-3.96	-1.05	0.199 (inactive)	-1.05	-2.7	-2.91 (inactive)	-2.08	1.42 (inactive)	-4.5 (inactive)	2.51 (inactive)	0.948 (inactive)	3.06 (inactive)	0.286 (inactive)	-0.865 (inactive)	-5.26	-0.184
O=C1O[C@H](c2ccccc2)[C@H](c2ccccc2)N2[C@H]1[C@@H](C(=O)NC[C@H](O)c1ccccc1)[C@]1(C(=O)Nc3ccccc31)[C@H]2c1ccccc1OCCO	-1.78	0.559	-5.16	-3.38	-4.61	-2.92	2.95 (inactive)	-1.15	-2.19	-3.12 (inactive)	-2.69	-0.251 (inactive)	-9.21 (active)	-0.719 (inactive)	3.02 (inactive)	1.75 (inactive)	0.346 (inactive)	0.784 (inactive)	-7.33	0.189
C[N+](C)(C)CCCCCCNC(=O)[C@H]1C[C@H]2C(=O)N3CCC[C@H]3C(=O)N2[C@H]1c1cccc(OCCO)c1	-0.538	-1.25	-0.684	0.429	0.512	-1.68	-0.416 (inactive)	-0.173	-0.167	0.558 (inactive)	0.473	-0.187 (inactive)	-0.41 (inactive)	-0.788 (inactive)	-0.13 (inactive)	-0.637 (inactive)	0.12 (inactive)	-0.271 (inactive)	-0.767	0.135
COc1ccccc1CN1C(=O)c2ccccc2[C@](Cc2ccccc2I)(C(=O)NCCN2CCOCC2)[C@@H]1c1ccc(CO)cc1	0.0739	0.937	1.26	-1.17	-2.74	2.25	0.833 (inactive)	-0.673	-0.454	-1.83 (inactive)	-2.07	-0.261 (inactive)	-0.914 (inactive)	-1.1 (inactive)	0.817 (inactive)	-0.897 (inactive)	0.533 (inactive)	0.908 (inactive)	-1.66	-0.108
O=C1NC(=O)C2C1C=CC(C(O)c1ccc(-c3ccccc3)s1)N2Nc1ccccn1 (stereo not given)	-0.275	-0.456	-0.538	-0.0747	-0.642	-1.85	-0.544 (inactive)	-0.115	-0.371	-0.842 (inactive)	-1.04	1.14 (inactive)	-1.12 (inactive)	1.24 (inactive)	1.23 (inactive)	0.347 (inactive)	0.547 (inactive)	0.193 (inactive)	-1.17	0.549
[N-]=[N+]=Nc1ccccc1[C@@H]1OC(c2ccc(OCCCO)cc2)=N[C@]1(CCS(=O)(=O)c1ccccc1)C(=O)NCc1ccccc1	0.282	0.803	0.82	-0.723	-0.185	0.136	3.88 (inactive)	-1.03	-0.856	-0.725 (inactive)	-0.287	1.18 (inactive)	-0.37 (inactive)	-2.59 (inactive)	0.727 (inactive)	1.4 (inactive)	0.439 (inactive)	1.01 (inactive)	-0.893	0.125
O=C1O[C@H](c2ccccc2)[C@H](c2ccccc2)N2[C@H]1[C@@H](C(=O)N1CCCCCCC1)[C@]1(C(=O)Nc3ccc(C#CCCO)cc31)[C@H]2c1ccc(OCCO)cc1	-0.84	0.162	0.409	-0.276	-0.105	-0.0749	-0.962 (inactive)	-0.737	-0.919	1.93 (inactive)	1.08	0.905 (inactive)	0.332 (inactive)	0.521 (inactive)	0.0568 (inactive)	-0.0365 (inactive)	0.136 (inactive)	-0.656 (inactive)	0.543	2.52
C=CC[C@]1(C(=O)N(C)C)N=C(c2ccc(OCCCO)cc2)O[C@H]1c1ccccc1	0.203	1.17	-0.308	-0.27	-1.19	1.5	0.644 (inactive)	-0.741	-1.33	1.32 (inactive)	0.549	-2.54 (inactive)	0.911 (inactive)	-0.588 (inactive)	-0.484 (inactive)	-0.689 (inactive)	1.23 (inactive)	0.771 (inactive)	0.586	0.133
NC(=O)NCC#Cc1ccc2c(c1)[C@]1(C(=O)N2)[C@H](c2ccc(O)cc2)N2[C@H](c3ccccc3)[C@H](c3ccccc3)OC(=O)[C@H]2[C@@H]1C(N)=O	0.233	-1.07	0.705	0.669	1.23	-0.538	-0.06 (inactive)	-0.371	-0.691	-1.08 (inactive)	-0.49	-0.297 (inactive)	-0.226 (inactive)	-0.552 (inactive)	0.185 (inactive)	0.603 (inactive)	0.968 (inactive)	0.936 (inactive)	-0.11	0.074

— PubChem BioAssay
